Cell viability and kynurenine production data for 19 molecules are collected here from the supplement of paper PMC13094657.

Structures are written as SMILES. ± gives the standard deviation of the averaged measurements.

In test [1] the test system is MDA-MB-231. In words: cell viability relative to vehicle unstimulated control (fraction); higher = more viable cells. The conditions noted are these: pre-treatment time: 18 h then 24 h IFNg/TNF.
In test [2] the test system is MDA-MB-231. In words: kynurenine production, fold change vs DMSO IFNg/TNF control; higher = more kynurenine produced (less inhibition). The following applies: pre-treatment time: 18 h then 24 h IFNg/TNF. The essentials: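 MDA-MB-231 cells (7 × 10^4/well, 96-well plates, seeded 24 h earlier) were pre-treated 18 h with each natural product in 0.1% DMSO, then stimulated 24 h with IFNγ (1 U/ml) and TNF (6.25 ng/ml) at 37°C. Supernatant kynurenine was read at 492 nm after trichloroacetic acid and p-dimethylaminobenzaldehyde treatment, against 0–100 μM standards. Kynurenine production is the fold change over cytokine-stimulated vehicle wells on the same plate, averaged over duplicate plates in the first screening round.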
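For cell viability relative to vehicle unstimulated control in this document: viability of the cells left after supernatant collection, read with Deep Blue dye added for 4 h, as absorbance at 570 nm minus 600 nm.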

`O=c1cc(-c2ccc(O)c(O)c2)oc2c([C@@H]3O[C@H](CO)[C@@H](O)[C@H](O)[C@H]3O)c(O)cc(O)c12` [Orientin] (compound dose: 10 uM): the cell viability in test [1] amounted to 0.922 ± 0.069. In addition, in test [2], the kynurenine production stood at 0.918 ± 0.1.
The like results for `COc1c2cc3c(c1OC)CCN(C)[C@@H]3Cc1ccc(cc1)Oc1cc3c(c(OC)c1OC)CCN(C)[C@@H]3Cc1ccc(cc1)O2` [Cycleanine] (compound dose: 10 uM) were, in that order, 0.118 ± 0.0024 and 0.198 ± 0.023.
The corresponding values for `C=C1C(=O)O[C@H]2C[C@@H](C)[C@@H]3[C@@H](OC(C)=O)C[C@H](O)[C@@]3(C)[C@@H](OC(C)=O)[C@H]12` [Britannin] (compound dose: 10 uM) are 1.01 ± 0.043 and 0.268 ± 0.075.
The corresponding values for `CC1=CCC2CC1C2(C)C` (stereo not drawn) [(-)-α-Pinene] (compound dose: 10 uM) are 1.01 ± 0.035 and 1.21 ± 0.14.
With `CC(=O)O[C@H]1C(=O)[C@@]2(C)[C@H]([C@H](OC(=O)c3ccccc3)[C@]3(O)C[C@H](OC(=O)[C@H](O)[C@@H](NC(=O)c4ccccc4)c4ccccc4)C(C)=C1C3(C)C)[C@]1(OC(C)=O)CO[C@@H]1C[C@@H]2O` [Paclitaxel] (compound dose: 10 uM), the cell viability in test [1] amounted to 0.827 ± 0.035. Further, in test [2], the kynurenine production is 0.317 ± 0.017.
For `O[C@H]1[C@H]2c3cc4c(cc3CN3CCC(=C[C@@H]1O)[C@H]23)OCO4` [Lycorine chloride] (compound dose: 10 uM), the cell viability in test [1] worked out at 0.582 ± 0.056. In addition, the kynurenine production in test [2] amounted to 0.184 ± 0.072.
The like results for `COC(=O)C1=C2CCOC3=C2C2=C1C(=O)[C@@H]1C[C@H]4N(C[C@@H](CC3)[C@@]24C)C[C@H]1C` [Daphnicyclidin D] (compound dose: 10 uM) were, in that order, 0.948 ± 0.076 and 0.831 ± 0.18.
The like results for `CC(CCC(OC1OC(CO)C(O)C(O)C1OC1OC(CO)C(O)C(O)C1O)C(C)(C)O)C1CCC2(C)C3CC=C4C(CCC(OC5OC(COC6OC(CO)C(O)C(O)C6O)C(O)C(O)C5O)C4(C)C)C3(C)C(O)CC12C` (stereo not drawn) [Mogroside IV] (compound dose: 10 uM) were, in that order, 0.996 ± 0.11 and 1.12 ± 0.23.
The corresponding values for `COC(=O)c1cccnc1` [Methyl nicotinate] (compound dose: 10 uM) are 0.974 ± 0.037 and 0.874 ± 0.23.
Consider `C[C@@H]1O[C@@H](O[C@H]2[C@H](O)[C@@H](O)[C@H](OC[C@H]3O[C@@H](OC(=O)[C@]45CCC(C)(C)C[C@H]4C4=CC[C@@H]6[C@@]7(C)CC[C@H](O[C@@H]8OC[C@H](O)[C@H](O)[C@H]8O)[C@@](C)(CO)[C@@H]7CC[C@@]6(C)[C@]4(C)CC5)[C@H](O)[C@@H](O)[C@@H]3O)O[C@@H]2CO)[C@H](O)[C@H](O)[C@H]1O` [Cauloside D] (compound dose: 10 uM), for which the cell viability in test [1] was 0.997 ± 0.083. Also, the kynurenine production in test [2] amounted to 1.23 ± 0.19.
Turning to `C=C1[C@H](OC(C)=O)[C@@H](OC(C)=O)[C@@H](OC(C)=O)C(C)(C)/C=C/[C@H](C)[C@H](OC(C)=O)[C@@]2(O)C[C@@](C)(OC(C)=O)[C@H](OC(=O)c3ccccc3)[C@@H]2[C@H]1OC(C)=O` [Jatrophane 2] (compound dose: 10 uM), the cell viability in test [1] was 1.08 ± 0.062. In test [2], the kynurenine production stood at 0.926 ± 0.049.
The corresponding values for `C/C1=C/CC[C@H](C)C(=O)C[C@@H](C(C)C)C(=O)C1` [Curdione] (compound dose: 10 uM) are 0.926 ± 0.015 and 1.02 ± 0.059.
The corresponding values for `C=C(C)C1CC=C(C)[C@@H](O)C1` (stereo partly drawn) [Carveol] (compound dose: 10 uM) are 1.07 ± 0.081 and 0.801 ± 0.38.
The corresponding values for `CC12CCC(CC1)C(C)(C)O2` [1,8-cineole] (compound dose: 10 uM) are 0.978 ± 0.067 and 0.913 ± 0.074.
Turning to `C=C(C)[C@@H]1CC=C(CO)CC1` [(S)-(-)-Perillyl alcohol] (compound dose: 10 uM), the cell viability in test [1] was found to be 0.984 ± 0.02. For the same molecule, the kynurenine production in test [2] was determined as 1.19 ± 0.25.
The corresponding values for `CC(=O)OCC1=CCC2C(C=C(C)C(=O)C3(OC(C)=O)CC(C)C(OC(=O)c4ccccc4)C3C1OC(C)=O)C2(C)C` (stereo not drawn) [Euphorbia factor L7b] (compound dose: 10 uM) are 1.07 ± 0.03 and 0.936 ± 0.035.
As for `CSC(=O)OCC1=C[C@H](O)[C@H]2C(C(=O)O)=CO[C@@H](O[C@@H]3O[C@@H](CO)[C@@H](O)[C@@H](O)[C@H]3O)[C@H]12` [Paederosidic acid] (compound dose: 10 uM), the cell viability in test [1] was 1.14 ± 0.012. Moreover, the kynurenine production in test [2] came to 1.07 ± 0.07.
Regarding `CC1=CC(=O)[C@@H]2C[C@H]1C2(C)C` [Verbenone] (compound dose: 10 uM), in test [1], the cell viability came out at 1.128 ± 0.0013. Besides, the kynurenine production in test [2] was 1.25 ± 0.13.
The like results for `C=C(CCC=C(C)C)[C@H]1CC[C@]2(C)[C@@H]1[C@H](O)C[C@@H]1[C@@]3(C)CC[C@H](O)C(C)(C)[C@@H]3[C@@H](O[C@@H]3O[C@H](CO)[C@@H](O)[C@H](O)[C@H]3O)C[C@]12C` [Ginsenoside Rk3] (compound dose: 10 uM) were, in that order, 0.96 ± 0.035 and 0.81 ± 0.11.
